We go through nine molecules from PubChem BioAssay (NCI).

Molecules are shown by their SMILES. About 83,000 compounds went through this panel and 20% of them were active in at least one assay; those are over-represented in the sample as a whole.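 Interpretation: 100, growth as untreated; towards 0, rising growth inhibition; 0, no net growth; 0 to -100, cell death. Compounds scoring below 10 were considered active.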 A number with no mark means an inactive call. The source made the active and inactive calls.

Assay in all cases: NCI-60 one-dose screen, 48 h (100 = growth as untreated, 0 = no growth, -100 = all killed)
Details in all cases: 10 µM unless noted

For assay [1], the system named is SR leukemia.
Assay [2] has as its system RPMI-8226 leukemia.
In assay [3] the test system is OVCAR-8 ovarian.
Assay [4] concerns OVCAR-5 ovarian.
The subject of assay [5] is OVCAR-4 ovarian.
For assay [6], the system named is SK-OV-3 ovarian.
The subject of assay [7] is IGROV1 ovarian.
Assay [8] concerns OVCAR-3 ovarian.
The test system of assay [9] is HS 578T breast.
In assay [10] the test system is NCI/ADR-RES ovarian.
Assay [11] relates to T-47D breast.
The test system of assay [12] is MDA-MB-435 melanoma.
For assay [13], the system named is SW-620 colon.
In assay [14] the test system is MCF7 breast.
The subject of assay [15] is HCT-116 colon.
Assay [16] has as its system HCC-2998 colon.
For assay [17], the system named is KM12 colon.
For assay [18], the system named is BT-549 breast.

Turning to `COc1ccc2cc(Cn3cc[n+](Cc4ccc5ccccc5c4)c3)ccc2c1`, the growth was 9.3% (active) in assay [1]; 1.54% (active) in assay [2]; 8.73% (active) in assay [3]; 45.6% in assay [4]; 8.75% (active) in assay [5]; 29.8% in [6]. Further, the growth in [7] is -9.16% (active); in assay [8], 4.18% (active); in [9] it was 46.3%; in [10], 102%; in assay [11] it was -4.51% (active); in assay [12], 7% (active). In addition, the growth was 44.4% in assay [13]; 40.9% in assay [14]; 33.7% in assay [15]; 26.7% in assay [16]; -23.2% (active) in [17].

As for `O=C(O)CCCn1c(SCc2c(Cl)cccc2Cl)nc2ccsc2c1=O`, the growth in assay [1] was 9.9% (active); in [2], 19.2%; in [3] it was 28.8%; in assay [4], 50.7%; in assay [5] it was 70.7%; in assay [6] it was 34.3%. The growth in [7] was 44.9%; in [8] it was -20.4% (active); in assay [9] it was 11.9%; in assay [10] it was 4.6% (active); in [18], 34.2%; in assay [12], -58.4% (active). For the same molecule, the growth in assay [13] is 15.1%; in assay [14] it was 20.6%; in [15] it was 18.8%; in assay [16], 29.6%; in assay [17], 18.3%.

As for `O=C(CN1C(=O)/C(=C/c2ccco2)SC1=S)NCCc1c[nH]c2ccc(F)cc12`, the growth in assay [1] was 111%; in [2], 97.8%; in assay [3], 105%; in [4] it was 105%; in [5], 99.7%; in assay [6] it was 93.7%. Moreover, the growth is 104% in assay [7]; 110% in [8]; 95.9% in [9]; 99.1% in assay [10]; 97.4% in assay [18]; 104% in assay [12]. Also, the growth is 107% in [13]; 97.5% in [14]; 96.6% in assay [15]; 115% in assay [16]; 101% in assay [17].

Consider `CC(O)c1ncc(/C=C2\SC(=S)N(Cc3ccccc3)C2=O)s1` (stereo unspecified), for which the growth is 82.4% in assay [1]; 52.3% in assay [2]; 102% in assay [3]; 98.6% in [4]; 85.1% in assay [5]; 96.6% in assay [6]. Further, the growth in [7] was 100%; in assay [8], 97.2%; in assay [9] it was 109%; in [10], 99.5%; in [18] it was 92.9%; in assay [12], 80.5%. The growth is 90.3% in [13]; 80.3% in assay [14]; 96% in assay [15]; 120% in assay [16]; 81% in assay [17].

For the molecule `Cc1ccccc1OCC(O)COc1ccccc1C`, the growth in assay [1] was 114%; in assay [2] it was 107%; in assay [3], 91.1%; in assay [4], 103%; in assay [5], 104%; in assay [6], 108%. In addition, the growth is 85.1% in assay [7]; 114% in assay [8]; 117% in assay [9]; 111% in assay [10]; 88.7% in [11]; 94.6% in [12]. In addition, the growth was 103% in assay [13]; 90.7% in [14]; 103% in assay [15]; 573% in assay [16]; 103% in assay [17].

Consider `O=C(Nc1ccc(F)cc1)Nc1ccccc1CNc1nc(Nc2ccc(OCCN3CCCC3)cc2)ncc1Cl`, for which the growth in [1] was 2.14% (active); in assay [2], -4.89% (active); in assay [3], 23.1%; in assay [4] it was 16.9%; in assay [5], -7.62% (active); in assay [6], 92.8%. Further, the growth was 56.2% in [7]; -43.1% (active) in assay [8]; 74.3% in assay [9]; 44.5% in [10]; 100% in assay [11]; 16.3% in [12]. In addition, the growth in assay [14] is 32.5%; in [15] it was 21.8%; in [16], 48.6%; in assay [17] it was 49.6%.

Take `CN1C(=O)/C(=C/c2ccc(C(=O)Nc3ncc(Cc4ccc(F)cc4)s3)cc2)SC1=S`: the growth in [1] is 44.5%; in assay [2], 54.6%; in assay [3], 57.9%; in assay [4], 61.2%; in assay [5], 60.1%; in assay [6], 40.3%. Further, the growth in [7] is 54.3%; in assay [8] it was 27.7%; in assay [9] it was 37.9%; in [10], 28.7%; in assay [11], 34.5%; in assay [12] it was -36.3% (active). Besides, the growth in assay [13] is 28.8%; in assay [14] it was 46.8%; in assay [15], 32.6%; in assay [16], 41.1%; in [17], 15.6%.

For `COc1ccc(C2=NN(C(=O)c3cc(OC)c(OC)c(OC)c3)C(c3ccc(N(C)C)cc3)C2)cc1` (stereo unspecified), the growth was 15.3% in assay [1]; -27.9% (active) in assay [2]; 29.3% in assay [3]; 64.7% in assay [4]; 35.2% in assay [5]; 35.4% in assay [6]. Moreover, the growth in [7] was -8.59% (active); in assay [8] it was 5.03% (active); in assay [9], 13.6%; in [10], -5.85% (active); in assay [18], 28.4%; in [12] it was -30.4% (active). Also, the growth is 28.3% in assay [13]; 15% in assay [14]; 11.8% in assay [15]; 1.81% (active) in assay [16]; 23.3% in assay [17].

As for `C[N+](C)(C/C=C/c1ccccc1)Cc1ccccc1`, the growth in assay [1] is 97.7%; in assay [2], 123%; in [3], 107%; in assay [4] it was 81.2%; in [5], 97.4%; in assay [6], 107%. Also, the growth is 94.5% in assay [7]; 96.4% in assay [8]; 106% in assay [9]; 99.1% in assay [10]; 94.4% in assay [11]; 101% in assay [12]. The growth in assay [13] was 100%; in assay [14], 100%; in assay [15], 95.5%; in assay [17], 95.4%.
